From PubChem BioAssay
Active and inactive are the calls of the source.

target: NADPH oxidase 4 (Homo sapiens) (UniProt Q9NPH5); assay: NOX4-dependent H2O2 signal modulators, primary screen, NOX inhibitor project, cell-based, HEK293-NOX4, tetracycline-induced, Amplex Red fluorescence (AID 1160); settings: 45 min, higher = more signal, called active from +8 up or from −8 down
Sequence (Q9NPH5 whole entry, looked up): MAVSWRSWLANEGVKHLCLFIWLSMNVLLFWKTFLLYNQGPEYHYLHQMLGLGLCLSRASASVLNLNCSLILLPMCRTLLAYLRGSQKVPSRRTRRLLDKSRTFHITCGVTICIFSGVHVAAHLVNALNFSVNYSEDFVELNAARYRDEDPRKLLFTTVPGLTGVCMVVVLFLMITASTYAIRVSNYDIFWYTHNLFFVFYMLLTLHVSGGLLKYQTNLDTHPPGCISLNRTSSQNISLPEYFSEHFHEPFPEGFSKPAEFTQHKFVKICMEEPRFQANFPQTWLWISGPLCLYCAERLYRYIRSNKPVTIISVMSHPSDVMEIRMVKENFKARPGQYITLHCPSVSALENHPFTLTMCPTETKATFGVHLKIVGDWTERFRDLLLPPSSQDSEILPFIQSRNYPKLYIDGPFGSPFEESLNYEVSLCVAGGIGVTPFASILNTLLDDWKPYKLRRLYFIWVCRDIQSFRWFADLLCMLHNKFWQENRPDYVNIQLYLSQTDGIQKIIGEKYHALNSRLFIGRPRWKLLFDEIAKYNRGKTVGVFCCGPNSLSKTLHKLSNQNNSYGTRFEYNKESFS

z-score, inactive:
CC(C)C(=C=CC[C@H](O)c1ccccc1OCCO)C[C@H](O)COCc1ccccc1 -1.44, CC(C)NC(=O)[C@@]1(c2ccc([N+](=O)[O-])cc2)CC(=O)N(CC23CC4CC(CC(C4)C2)C3)[C@@H]1c1ccc(CO)cc1 -1.02, CC(C)=C1C(=O)C(c2ccccc2)=C2CN3C(=O)N(CCc4ccccc4)C(=O)[C@]3(C)[C@H]21 -1.55, [N-]=[N+]=Nc1ccccc1[C@H]1OC(c2ccc(OCCCO)cc2)=N[C@@]1(Cc1ccccc1)C(=O)NCC(O)CO (some centres not stated) 1.67, COCCCNC(=O)[C@@]1(CCS(=O)(=O)c2ccccc2)COC(c2ccc(OCCCO)cc2)=N1 0.25, CC(C)(C)N1CC=CC23O[C@@H]4C=CCOC(=O)[C@@H]4[C@H]2C(=O)N(CCO)[C@@H]3C1=O (some centres not stated) 1.32, CN(C)CCCCNC(=O)[C@H]1C[C@H]2C(=O)NCC(=O)N2[C@H]1c1ccc(O)cc1 1.09, CC(C)C(O)C1C=CC2C(=O)NC(=O)C2N1Nc1ccccn1 (configuration not stated) -1.41, O=C1C2C=CC(C(O)c3ccc([N+](=O)[O-])cc3)N(Nc3ccccc3F)C2C(=O)N1c1ccccc1 (configuration not stated) -4.13, CN(C)CCCC[C@@H]1NC(=O)[C@@H]2C[C@H](C(=O)NCCCCCN)[C@H](c3cccc(OCCO)c3)N2C1=O 0.585, CC1CC/C=C\[C@H]2OC34C=CCN(Cc5ccccc5)C(=O)[C@H]3N(CCCCCCO)C(=O)[C@@H]4C2C(=O)O1 (some centres not stated) 0.185, C=CCC(OC(C)=O)[C@@H]1[C@@H](N(Cc2cccc3ccccc23)C(=O)c2ccc(-c3ccccc3)cc2)c2cc(OCCCO)ccc2N1C(=O)Cc1ccc2ccccc2c1 (some centres not stated) 1.15, CC(C)NC(=O)[C@@]1(C)c2ccccc2C(=O)N(Cc2ccccc2)[C@H]1c1ccc(CO)cc1 0.485, COC(=O)[C@@]1(Cc2ccccc2)[C@H]2c3cc(C(=O)N4CCCC4)n(Cc4ccc(OC)c(OC)c4)c3C[C@H]2CN1C(=O)c1ccccc1 0.104, O=C1C[C@@](C(=O)NCc2ccccc2)(c2ccc([N+](=O)[O-])cc2)[C@@H](c2ccc(CO)cc2)N1C1CCCCC1 0.333, [N-]=[N+]=Nc1ccccc1[C@@H]1OC(c2ccc(OCCCO)cc2)=N[C@]1(CCS(=O)(=O)c1ccccc1)C(=O)NCC(O)CO (some centres not stated) -0.18, CCOC(=O)C[C@H]1[C@H](OC(=O)c2ccccc2-c2ccccc2)[C@@H](NC(=O)c2ccc3ccccc3c2)c2cc(OCCCO)ccc2N1C(=O)Cc1ccc(OC)cc1 1.02, CCOC(=O)C[C@H]1[C@H](OC(=O)Cc2ccc3c(c2)OCO3)[C@@H](NC(=O)Cc2ccc(OC)cc2)c2cc(OCCCO)ccc2N1C(=O)Cc1ccc(OC)cc1 0.754, Cc1ccc(C(C)CC(O)C2C=CC3C(=O)N(C)C(=O)C3N2Nc2ccccc2)o1 (configuration not stated) -4.75, Cc1ccc(S[C@]2(C(=O)NCC(F)(F)F)CC(=O)N(Cc3ccccc3C(F)(F)F)[C@@H]2c2ccc(CO)cc2)cc1 0.426, COC(=O)[C@]1(Cc2ccccc2)N=C(c2ccc(OCCCO)cc2)O[C@@H]1c1ccccc1CN=[N+]=[N-] -1.36, COC(=O)C(CC#Cc1ccc2c(c1)[C@]1(C(=O)N2)[C@H](c2ccc(OCCO)cc2)N2[C@H](c3ccccc3)[C@H](c3ccccc3)OC(=O)[C@H]2[C@@H]1C(=O)N1CCCCCCC1)C(=O)OC 0.196, C[C@]1(C(=O)O)c2ccccc2C(=O)N(Cc2cc(F)cc(C(F)(F)F)c2)[C@H]1c1ccc(CO)cc1 -1.43, O=C(NC1CC1)[C@@H]1c2ccccc2C(=O)N(CC23CC4CC(CC(C4)C2)C3)[C@H]1c1ccc(CO)cc1 0.157, COC(=O)[C@@]1(Cc2ccc(OC)cc2)[C@H]2c3cc(C(=O)N4CCCC4)n(CCn4cc([N+](=O)[O-])nc4C)c3C[C@H]2CN1C(=O)c1ccccc1 -1.39, CC1CC/C=C\[C@H]2OC34C=CCN(c5ccc6ccccc6c5)C(=O)[C@H]3N(C(C)CO)C(=O)[C@@H]4C2C(=O)O1 (some centres not stated) -0.181, O=C1C[C@]2(c3ccc([N+](=O)[O-])cc3)C(=O)N(C3CC3)c3cc(CO)ccc3[C@H]2N1C1CCCCC1 0.987
